Among the data in PubChem BioAssay (NCI) are growth values, retold here.

About 83,000 compounds went through this panel and 20% of them were active in at least one assay; those are over-represented in the sample as a whole.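 96-well plates, one dose, 48 hours. Percent growth reported; active if below 10.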 Active and inactive are the calls of the source.

The experiment concerns HL-60(TB) leukemia. As to the kind of experiment: NCI-60 one-dose screen, 48 h (100 = growth as untreated, 0 = no growth, -100 = all killed). The settings on record: 10 µM unless noted.
In the case of `COc1ccc(-c2cn[nH]c2-c2cc(OC)c(OC)c(OC)c2)cc1`, the growth was -21.2% (active).
With `CCCCCC(=O)OCc1ccccc1`, the growth was 89.4% (inactive).
For `COc1ccc(C(=O)c2sc3nc(-c4cccs4)ccc3c2N)cc1OC` the value was 23.3% (inactive); for `Nc1cccc(-c2nc3sccn3c2-c2ccnc(NCCCNS(=O)(=O)c3cccc4ccccc34)n2)c1`, 7% (active).
For `O=c1c(-c2ccc3c(c2)OCO3)coc2c(CO)c(O)ccc12` the value was -46.9% (active).
In the case of `O=C(CCc1nnc2sc(Cc3ccccc3Cl)nn12)c1nc2ncccc2[nH]1` it was 116% (inactive); in that of `O=C(/C=C/c1cc2ccccc2[nH]c1=O)c1ccc(O)cc1`, 16% (inactive).
As to `CCCCCCCCCCCCCCCC(=O)OC[C@@]1(O)C[C@@]23CC[C@@H]4C(C)(C)CCC[C@@]4(C)[C@@H]2CC[C@H]1C3`, the growth was 73.3% (inactive).
On to `Cc1cc(C)n(CC(=O)Nc2ccc(-c3nc4ccccc4s3)cc2)n1`, for which the growth is 103% (inactive).
For `[2H]C([2H])([2H])Oc1cccc(/C=C/C(=O)/C=C(/C=C/c2cccc(OC([2H])([2H])[2H])c2OC([2H])([2H])[2H])OB(F)F)c1OC([2H])([2H])[2H]` the value was 60% (inactive); for `COc1ccc(C(=S)N2CCN(c3cccc(C)c3)CC2)cc1OC`, 57.3% (inactive).
For `c1ccc(-c2oc3ccccc3c2-c2ccccc2)cc1` the value was 48.5% (inactive); for `COc1ccc(-c2[nH]c3ccccc3c2-c2ccc(OC)cc2)cc1`, 24.6% (inactive); for `CC1(C)Cc2c(Br)c(Br)c(Br)c(OCC(O)CN3CCN(c4ccccn4)CC3)c2O1` (stereo not given), 61.1% (inactive).
Regarding `CCCNC(=O)Oc1ccc(/C(=C(/CC)Cc2ccccc2)c2ccc(OCCN(CC)CC)cc2)cc1`, the growth was 53.3% (inactive).
For `Fc1ccc(Cn2cc(CSc3nc4ccccc4o3)nn2)cc1` the value was 104% (inactive); for `C=CCc1cc(OC)c(OC)c(OC)c1`, 78.7% (inactive); for `COc1cc(-c2cc(/C=C/C(=O)c3ccc(Cl)c(Cl)c3)[nH]n2)cc(OC)c1OC`, 87.3% (inactive).
For `COc1cc2c(cc1OCCCN1Cc3ccc(OCCCCC(=O)N4CCC(CCN5CCCC5)CC4)cc3C1)N=C(N)C21CCCC1` the value was 84.9% (inactive); for `O=[n+]1c2ccccc2n([O-])c2cc(Cl)ccc21`, -0.993% (active); for `Cc1c(Cl)cccc1NC(=O)c1sc2nc3c(cc2c1N)C(=O)CCC3`, -1.76% (active).
With `Cc1cccc2c3c(sc12)C(c1ccc(F)cc1)C(C#N)=C(N)O3` (stereo not given), the growth is -21.8% (active).
In the case of `Oc1c(I)cc(I)cc1CNCCCN(Cc1ccccn1)Cc1ccccn1`, the growth is -27.1% (active).
For `COc1ccc(C#Cc2ccc(=O)oc2-c2cc(OC)c(OC)c(OC)c2)cc1O` the value was 23.5% (inactive); for `C#CC[C@@H]1C[C@]2(C)[C@H]3CC=C4[C@H]5[C@@H](C)[C@H](C)CC[C@]5(C(=O)NCCCN5CCN(CCCN)CC5)CC[C@@]4(C)[C@]3(C)CC[C@H]2C(C)(C)[C@H]1OC(C)=O`, -55.9% (active).
Take `COc1cc(C(=O)N/N=C/c2cc3cc(OCc4ccccc4)ccc3nc2OC)cc(OC)c1OC`: the growth was 98.9% (inactive).
`CCN(CC)c1ccc(/C=N/NC(=O)C[N+](C)(C)C)cc1`: the growth was 35.5% (inactive).
In the case of `Cc1ccc(-c2nc(/C=N/Nc3cc(C)nc4ccc(Br)cc34)c(C)o2)cc1` it was -37.4% (active).
In the case of `Cc1ccc2nc(-[n+]3cc4ccccc4cc3C)ccc2c1` it was 0.144% (active); in that of `C=C(C)[C@@H]1CC[C@]2(C(=O)n3ccnc3)CC[C@]3(C)[C@H](CC[C@@H]4[C@@]5(C)CCCNC(C)(C)[C@@H]5CC[C@]43C)[C@@H]12`, -56.2% (active); in that of `CC/C=C\C[C@@H](O)C/C=C1/C(=O)C=C[C@H]1C/C=C\CCCC(=O)OC`, -15.6% (active).
In the case of `O=C(NC1CCN(Cc2ccccc2)CC1)c1cc(-c2cccnc2)nc2ccc(Cl)cc12` it was 73.9% (inactive); in that of `CCOC(=O)c1[nH]c(=O)c2c(C)nc(-c3ccccc3)cc2c1O`, 111% (inactive); in that of `Clc1ccc(Nc2nnc(-c3ccc4c(c3)OCO4)o2)cc1`, 80.1% (inactive).
In the case of `CC/C=C\C/C=C\C[C@H](O)C/C=C1/C(=O)C=C[C@@H]1C/C=C\CCCC(=O)OC`, the growth was -19.5% (active).
For `CCCCN=C(N)c1ccc(OCCSCCOc2ccc(C(N)=NCCCC)cc2)cc1` the value was 38.8% (inactive); for `CC(=O)N(N=O)c1ccc([N+](=O)[O-])cc1Cl`, 55.7% (inactive).
In the case of `CN(C)CCCC(=O)Nc1ccc(Cn2nnc3c2C(=O)c2nnn(Cc4ccc(NC(=O)CCCN(C)C)cc4)c2C3=O)cc1` it was 8.78% (active).
In the case of `COC(=O)c1ccc(-n2cc(CCCOS(=O)(=O)c3ccc(F)cc3)nn2)cc1` it was 99.6% (inactive); in that of `O=C(/C=C/c1ccccc1)c1cccs1`, 102% (inactive).
